Screening results from PubChem.
HT1080NT lethal = kills 2HG-producing HT-1080-NT fibrosarcoma cells; Potency, µM (series often up to 46.1 µM), for the others: at the highest dose activity, negative = less viability, most hits filed as cytotoxic; actives 1.6% (n = 360,000); AID 686970; HT-1080-NT fibrosarcoma viability, CellTiter-Glo ATP luminescence, 48 h;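 further: NT is the 2HG producing partner of a matched IDH1 knockdown line; 0% = DMSO-treated cells and -100% = media-only wells without cells; nearly all actives have a fitted effect of over 55% in size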
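A 48-hour cytotoxicity screen used HT-1080-NT cells plated 2 hours before compound delivery. ATP-based CellTiter-Glo luminescence measured viability, normalized to DMSO and no-cell controls.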
SW480 rereplic = induces DNA re-replication in SW480 colon adenocarcinoma cells | Potency, µM (highest dose often 46.1 µM), without a hit: at the highest dose re-replication activation, most hits filed as activators | actives 1.8% (n = 340,000) | SW480 DNA re-replication, Hoechst DNA content imaging, 48 h | AID 624297; further: % of control where 0% means no effect; nearly all actives have a fitted effect of over 55% in size
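Per well, 250 cells were exposed to pinned compound for 48 hr. Nuclear DNA was visualised with Hoechst (40 min, 37 C) and total object intensity recorded by fluorescence scanning.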
KB-3-1 cytotox = kills parental KB-3-1 adenocarcinoma cells | KB-3-1 viability, CellTiter-Glo ATP luminescence, 72 h | Potency, µM (doses to about 46.1 µM), hits mostly cytotoxic | actives 1.4% (n = 400,000); further: on the % scale 0 is the no-effect control and ±100 the full control effect; nearly all actives have a fitted effect of over 60% in size
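Using CellTiter-Glo luminescence, growth of non-resistant KB-3-1 adenocarcinoma cells is assessed 72 h after pin-tool compound addition at 37 °C. Normalized responses across the concentration series yield fitted curves.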
HT1080 IDH1KD tx = HT-1080 IDH1 knockdown cell toxicity (counter line); HT-1080 IDH1 knockdown viability, ATP luminescence, 48 h; Potency, µM (highest dose often 46.1 µM), inactives show at the top dose activity, negative = toxicity, most hits filed as cytotoxic; actives 2% (n = 360,000);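 further: 0% = DMSO wells and -100% = cell-free medium wells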
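IDH1KD HT-1080 cells, 750/well, RPMI + 5% FBS; compound pinned after 2 h settling; 48 h, 37 °C; CellTiter-Glo luminescence; % activity normalised to DMSO and no-cell wells; curves fitted, classed by r2 and efficacy.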
MCF10A rerep = DNA re-replication induction in MCF 10a cells | MCF 10A DNA re-replication, Hoechst nuclear intensity, 48 h | actives 2.9% (n = 350,000) | Potency, µM (doses to about 46.1 µM), without a hit: at the top dose activity, positive = re-replication, actives largely listed as activators; further: % of control where 0% means no effect; nearly all actives have a fitted effect of over 50% in size
KB-V1 MDR tox = kills drug-selected multidrug resistant KB-V1 cells; KB-V1 MDR cells viability, CellTiter-Glo, 72 h; Potency, µM (titrated, usually from 46.1 µM), usual class: cytotoxic; actives 3.4% (n = 400,000); further: on the % scale 0 is the no-effect control and ±100 the full control effect; nearly all actives have a fitted effect of over 60% in size
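Following 72 h at 37 degrees C with compound, KB-V1 cell viability was read by CellTiter-Glo luminescence, medium being phenol-red-free DMEM plus 10% FBS; concentration-response parameters came from normalized, curve-fitted qHTS data.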
Active calls of the source: *; i = inactive; u = inconclusive; x = no result given; ! = repeats disagree; [ ] = another dose, or the depositor's remark. Most compounds without a hit are left out; they make up all but 8% or so of the library. The call rests on the fitted dose curve; in most records, active means well fitted curve in the direction sought with a large enough effect; inconclusive means small, poorly fitted or top-dose-only effect, or another doubt; inactive means no such curve, though single readings can be large; an effect the other way counts as inactive or inconclusive. Potency means the concentration at half of the fitted maximal effect.

SMILES	HT1080NT lethal	SW480 rereplic	KB-3-1 cytotox	HT1080 IDH1KD tx	MCF10A rerep	KB-V1 MDR tox
C[C@@H](C(=O)N=c1sc2ccccc2n1C)N1C(=O)C2CC=CCC2C1=O (some centres not stated)	-2%	13%	i	-18%	-2%	i
CCOC(=O)c1cc(-c2ccccc2)nn1Cc1ccccc1	x	x	i	x	x	i
COc1cc(-c2nnc(SCCOc3ccc(Cl)cc3C)o2)cc(OC)c1OC	x	x	i	x	x	i
COc1ccc(S(=O)(=O)N(C)C)cc1NCC(=O)Nc1cccc2ccccc12	-8%	19%	i	-15%	9%	i
Cc1cc(NN)nc2ccc(Cl)cc12	-6%	u	u	-5%	18%	13µM*
CC(=O)c1ccc(NC(=O)Nc2nnc(N3CCCC(C)C3)s2)cc1 (configuration not stated)	x	x	i	x	x	i
Cc1cc(C)c2c(c1)/C(=N/Nc1ccc(S(N)(=O)=O)cc1[N+](=O)[O-])CCC2	-8%	-7%	i	-5%	2.3µM*	u
CCn1c(SCC(=O)Nc2ccc(Cl)cc2)nc2nc3c(cc2c1=O)CCCC3	2%	u	i	6%	14%	0.52µM*
O=S(=O)(CCSc1ccccn1)c1nc2ccccc2s1	20µM*	u	i	7.9µM*	u	i
C/C(CCc1ccccc1)=N\NC(=O)C(=O)Nc1cccc(Cl)c1	1%	7%	i	0%	0.26µM*	i
C=CCNC(=S)N1N=C(c2ccco2)CC1c1ccco1 (configuration not stated)	3%	2%	i	2%	-21%	i
CCCCCCSc1cccc(-c2nc3cc(C)ccn3c2NCc2ccccc2)c1	u	-6%	u	u	u	u
CCC(=O)Nc1ccc(-c2nnc(SCc3ccccc3)n2C)cc1	x	x	i	x	x	i
COc1ccc(CN2CCN(C(=O)c3ccccc3C(=O)c3ccccc3)CC2)cc1OC	2%	-4%	i	-1%	-6%	16µM*
O=c1[nH]c(=S)c2[nH]cnc2[nH]1	x	x	i	x	x	i
O=C(O)c1ccc(N=Nc2c(O)[nH]c3ccccc23)cc1	6%	23µM*	u	u	6%	u
Cc1ccc(C2=Nc3cccnc3C(c3ccccc3)=NN2)cc1	4%	-6%	i	-1%	1%	u
CCOc1ccccc1C(=O)Nc1nn[nH]n1	10%	-4%	i	3%	11%	i
NC(=O)c1cccc2c1-c1ccccc1/C2=N/NC(N)=S	0%	-9%	i	8%	-5%	i
CC(=O)/C(C#N)=C1\NC(=O)C(Cc2ccccc2Cl)S1 (configuration not stated)	-23%	-4%[9.22 µM]	3.3µM*	3.7µM*	u	u
CCOc1ccc(Nc2nc3c(c(=O)[nH]2)CCCC3)cc1	17%	u	i	12%	8%	18µM*
Cc1ccc(S(=O)(=O)N2CCC3(CC2)OCCN3S(=O)(=O)c2cccs2)cc1	u	u	i	-19%	u	i
CCCCOc1ccc(C(=O)Nc2ccc(N3CCN(C(C)=O)CC3)cc2)cc1	13%	-9%	i	11%	1%	2.6µM*
O=C1[C@H](Cc2ccccc2)NCCCC[C@H](c2ccc(Cl)cc2)N1Cc1ccc(Cl)cc1	-19%	-4%	u	-15%	u	u
CCc1nnc(NC(=O)C2CCCN(c3nc4ccccc4s3)C2)s1 (configuration not stated)	7%	2%	i	-2%	3%	15µM*
SMILES	HT1080NT lethal	SW480 rereplic	KB-3-1 cytotox	HT1080 IDH1KD tx	MCF10A rerep	KB-V1 MDR tox
COc1ccc(Nc2nnc(SCc3cc(=O)n4ccsc4n3)s2)cc1	-17%	7%	i	-23%	13%	u
O=C(CN1CCN(c2ncccn2)CC1)Nc1ccccc1-n1cccc1	0%	-1%	i	5%	-12%	12µM*
O=C(Nc1cc(Cl)cc2c1-c1ccc(Cl)cc1C2O)C(Cl)Cl (configuration not stated)	-12%	u	u	-26%	u	18µM*
COc1ccccc1Nc1nc(Cl)c(C=O)s1	-8%	0%	i	-1%	21µM*	i
CCOc1ccc(-c2ccc(SCC(=O)Nc3nnc(CC)s3)nn2)cc1	8%	0%	i	2%	3%	i
CCc1nc(Sc2nnnn2-c2ccccc2)c2c3c(sc2n1)CCCC3	10%	u	i	3%	18µM*	u
O=c1oc2ccccc2c(O)c1Cc1cc(Cl)c2cccnc2c1O	-7%	u	16µM*	-7%	5.8µM*	u
CSC1SCC2C(=O)N(C)C(C(C)C)C(=O)OCC(NC(=O)c3cnc4ccccc4n3)C(=O)NC(C)C(=O)N(C)C1C(=O)N(C)C(C(C)C)C(=O)OCC(NC(=O)c1cnc3ccccc3n1)C(=O)NC(C)C(=O)N2C (configuration not stated)	-32%	-1%	i	0.0012µM*	4%	1.6µM*
COc1cccc(NC(=O)CCNC(=O)Cn2cnc3ccccc3c2=O)c1	x	x	i	x	x	i
CC(=O)Nc1ccc(S(=O)(=O)N2CCC(N3CCN(Cc4ccc(C)cc4)C(=O)C3=O)CC2)cc1	x	x	i	x	x	i
CC(=O)/C(C#N)=C1\NC(=O)C(Cc2ccc(C)c(C)c2)S1 (configuration not stated)	-18%	-1%	15µM*	u	u	5.8µM*
O=C(/C=C/c1ccccc1)N1CCN(c2c(Cl)cccc2[N+](=O)[O-])CC1	-6%	26%	i	-9%	26µM*	i
Clc1cccc(Nc2nc(-c3ccncc3)cs2)c1	-5%	15µM*	u	u	u	u
COc1cccc2c1ncc1c(-c3ccc(C)cc3)nn(-c3cccc([N+](=O)[O-])c3)c12	x	x	i	x	x	i
CCc1ccc(C2=C(C)C(N3CCC(C(=O)Nc4ccc(F)cc4)CC3)=NS2(=O)=O)cc1	x	x	i	x	x	i
COc1ccc(/C=C2/CC/C(=C\c3ccc(OC)c(OC)c3OC)C2=O)c(OC)c1OC	6%	u	i	-4%	9%	2.1µM*
